High-throughput results from PubChem BioAssay.
Hits are enriched below; roughly 11% of the tested compounds scored in any of these assays.
BAZ2B inh = inhibitors of human BAZ2B bromodomain | Potency, µM (top dose mostly 114 µM), for inactives: top-dose activity change, negative = inhibition, hits mostly inhibitors | 4.4% of 360,000 active | AlphaScreen BAZ2B-H3K14Ac peptide displacement | Q9UIF8; also: potency is read from the fitted curve at half-maximal effect; % is scaled to controls: 0 for no effect and ±100 for the full control effect; nearly all actives have a fitted effect of over 60% in size
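BAZ2B 50 nM plus b-H3(5-23)K14Ac 50 nM, PBS pH 7.4/0.01% Tween-20, 30 min RT; compound added (max 110 uM), 30 min RT; streptavidin donor/Ni-chelate acceptor beads 10 ug/mL final, 20 min dark; AlphaScreen read.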
L3MBTL1 inh = inhibitors of human L3MBTL1. AlphaScreen L3MBTL1–H3K9me1 peptide binding. Q9Y468. Potency, µM (doses to about 57.1 µM), for inactives: top-dose activity, negative = inhibition, usual class: inhibitors. 0.66% of 230,000 active; also: potency is read from the fitted curve at half-maximal effect; % is scaled to controls: 0 for no effect and ±100 for the full control effect; nearly all actives have a fitted effect of over 60% in size
Target sequence (Q9Y468 whole entry, looked up): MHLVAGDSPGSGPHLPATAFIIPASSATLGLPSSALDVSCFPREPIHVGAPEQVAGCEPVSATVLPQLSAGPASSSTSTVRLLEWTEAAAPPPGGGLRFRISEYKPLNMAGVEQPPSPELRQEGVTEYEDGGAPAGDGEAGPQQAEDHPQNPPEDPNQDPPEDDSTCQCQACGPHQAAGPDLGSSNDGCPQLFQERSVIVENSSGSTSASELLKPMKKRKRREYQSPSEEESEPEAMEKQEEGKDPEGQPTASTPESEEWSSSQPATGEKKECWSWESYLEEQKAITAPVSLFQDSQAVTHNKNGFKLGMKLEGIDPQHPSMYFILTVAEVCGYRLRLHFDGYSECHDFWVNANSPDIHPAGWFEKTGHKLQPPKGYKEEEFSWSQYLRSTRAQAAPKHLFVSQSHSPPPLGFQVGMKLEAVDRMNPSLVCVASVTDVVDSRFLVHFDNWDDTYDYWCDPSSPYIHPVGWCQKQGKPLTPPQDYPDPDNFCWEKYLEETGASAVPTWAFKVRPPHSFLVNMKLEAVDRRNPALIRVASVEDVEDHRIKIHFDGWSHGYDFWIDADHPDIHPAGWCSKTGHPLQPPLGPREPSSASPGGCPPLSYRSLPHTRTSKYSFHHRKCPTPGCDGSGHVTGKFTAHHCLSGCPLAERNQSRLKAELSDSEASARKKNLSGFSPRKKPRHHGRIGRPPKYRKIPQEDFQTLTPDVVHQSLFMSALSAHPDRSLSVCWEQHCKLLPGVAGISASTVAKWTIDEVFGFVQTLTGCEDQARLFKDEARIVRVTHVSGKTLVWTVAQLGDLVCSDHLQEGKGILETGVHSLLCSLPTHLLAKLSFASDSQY
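L3MBTL1 (50 nM) pre-complexed 30 min with biotinylated H3(1-15)K9me1 peptide (75 nM), then compounds added for 30 min at room temperature; AlphaScreen streptavidin donor/nickel chelate acceptor beads (10 ug/mL final) read after 30 min dark incubation.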
G9a inh = inhibitors of human histone lysine methyltransferase G9a; Q96KQ7; Potency, µM (series often up to 102 µM), without a hit: at the top dose activity, negative = inhibition, hits mostly inhibitors; G9a H3K9 monomethylation, AlphaScreen, 2 h; 8.8% of 350,000 active; also: potency is read from the fitted curve at half-maximal effect; % is scaled to controls: 0 for no effect and ±100 for the full control effect; nearly all actives have a fitted effect of over 75% in size
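Methyltransferase reactions run at room temperature for 2 h (20 nM enzyme, 500 nM biotin-H3K9 peptide, 20 uM SAM) after a 15 min compound preincubation; product detected by AlphaScreen beads and anti-H3K9me1 antibody.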
PI5P4K alpha inh = PI5P4K alpha (human) kinase inhibition; PI5P4Kalpha enzyme, ADP-Glo luminescence, 60 min; active compounds read low; max response, %; 1.2% of 330,000 active; active = max response of -50% or lower; inconclusive = between -30% and -50%; inactive = -30% or higher; also: value at the top dose of about 77 µM; % is scaled to controls: 0 for no effect and ±100 for the full control effect
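qHTS, 1536-well: enzyme/substrate mix, compound by pin tool, 5 microM ATP final; RT 60 min; ADP-Glo reagents 1 (45 min) then 2 (30 min); luminescence.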
JMJD2A Tudor = blocks the human JMJD2A Tudor domain. O75164. AlphaScreen JMJD2A-Tudor / H3K4me3 peptide binding. Potency, µM (doses to about 114 µM), without a hit: at the highest dose activity change, negative = inhibition, usual class: inhibitors. 4.4% of 390,000 active; also: potency is read from the fitted curve at half-maximal effect; % is scaled to controls: 0 for no effect and ±100 for the full control effect; nearly all actives have a fitted effect of over 50% in size
HP1b chromo inh = blocks HP1-beta chromodomain binding to methylated histone tails; Potency, µM (series often up to 114 µM), without a hit: at the highest dose activity change, negative = inhibition, hits mostly inhibitors; P83916; AID 540317; 0.56% of 390,000 active; AlphaScreen HP1-beta / biotin-H3K9me3 peptide binding; also: potency is read from the fitted curve at half-maximal effect; nearly all actives have a fitted effect of over 70% in size
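HP1-beta protein (50 nM final) preincubated 30 min at room temperature with biotinylated H3(1-18)K9me3 peptide (50 nM) in PBS pH 7.4, 0.01% Tween-20, then compound added for 30 min. AlphaScreen streptavidin donor/nickel chelate acceptor beads (10 ug/mL final), 30 min dark, luminescence read.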
* marks the source's active call; other numbers are inactive results; ? = inconclusive; / = no result given; [ ] = another dose, or the depositor's remark. Unless noted, calls follow the shape of the dose curve; as a rule, active = well fitted inhibition curve with a large enough effect; inconclusive = small, poorly fitted or top-dose-only effect; inactive = no such curve, though single readings can be large or run the other way.

SMILES	BAZ2B inh	L3MBTL1 inh	G9a inh	PI5P4K alpha inh	JMJD2A Tudor	HP1b chromo inh
COc1ccc(-c2ccc3ncnc(NCC4CCCO4)c3c2)cc1OC (centres undefined)	/	/	/	/	-35%	/
CC(C)(C)c1csc(N/N=C/c2cccnc2)n1	40µM*	-12%	?	-8	?	2%
O=[N+]([O-])c1ccccc1OCCOCCOc1cccc2cccnc12	32µM*	-7%	2µM*	-9	20µM*	?
CCOc1ccc(C2c3[nH]c4ccccc4c3CCN2C(=O)CSc2ccccc2)cc1 (centres undefined)	-28%	/	-1%[59 µM]	/	?	-10%[57 µM]
CC1CN(CCOCCOc2ccccc2-c2ccccc2)CC(C)O1 (centres undefined)	22µM*	3%	1.8µM*	0	10µM*	?
CN1CCN(CC(=O)n2c3c(c4ccccc42)CCCC3)CC1	?	-5%	40µM*	/	56µM*	-9%
CCN1CCOC(=O)C1CC(=O)Nc1cccc(OC)c1 (centres undefined)	-30%	/	?	/	-7%	4%
O=C(NCCc1ccccc1)c1ccc2nc(-c3ccco3)c(-c3ccco3)nc2c1	10µM*	/	1.4µM*	-63*	56µM*	?
COc1ccc(N2CCN(C(=O)CCC(=O)N3CCOc4ccc(C)cc43)CC2)cc1	-8%	8%	/	-3	?	-10%
Cn1c(=O)c(-c2cccc(C#N)c2)nc2cnc(Oc3ccccc3)nc21	/	/	-4%[0.501 µM]	/	/	/
COc1ccc(/C=C2\SC(=S)N(CCC(=O)NCCCN3CCOCC3)C2=O)cc1	?	/	?	-9	?	1%
O=C(O)Cn1cc(/C=C2/NC(=O)N(c3ccc(Cl)cc3)C2=O)c2ccccc21	-27%	3%	?	-12	-31%	24%
O=C(NCCc1ccccc1)c1ccc2c(c1)OCCCO2	-38%	/	32µM*	-3	-13%	7%
Cc1ccc(NNC(=O)C(O)(c2cccc(C(F)(F)F)c2)c2cccc(C(F)(F)F)c2)cc1	-28%	-6%	32µM*	-13	-24%	13%
CCOC(=O)c1c(C)[nH]c(C)c1S(=O)(=O)N1CCC(C(=O)N2CCN(c3cccc(C)c3)C(C)C2)CC1 (centres undefined)	79µM*	/	-28%[59 µM]	/	?	15%
CC(C)(C)OC(=O)N1CCCC1C(=O)NC1COC2CC(n3cc(F)c(=O)[nH]c3=O)OC12 (centres undefined)	/	/	/	/	-11%	47%
Cc1cc[n+](-c2[nH]c(=O)sc2/C=N/N=C(\[O-])c2ccccc2)cc1C	?	-20%	50µM*	-15	0%[57.1 µM]	34%
Cc1ccc(CNC(=O)c2cc(=O)c3cc(C)cc(C)c3o2)cc1	-8%	/	-36%[59 µM]	/	-12%	27%
CC(c1ccc(F)cc1)n1cc(S(=O)(=O)N2CCCC2)ccc1=O (centres undefined)	-4%	0%	-1%[59 µM]	-14	0%	32%
Cc1ccccc1CC1SC(N)=NC1=O (centres undefined)	-20%	-1%	32µM*	-5	-13%	21%
COc1ccc(C2CC(=O)Oc3c(C(CCN4CCCCC4)c4ccc(N(C)C)cc4)c(OC)cc(OC)c32)cc1 (centres undefined)	22µM*	/	-105%[59 µM]	-7	16µM*	?
COCCNC(=O)C(=O)NNS(=O)(=O)c1ccc2ccccc2c1	-16%	4%	40µM*	-25	?	-15%
COc1ccc(C2CC(=O)Oc3cc(O)cc(O)c32)cc1 (centres undefined)	-1%	/	27%[12.7 µM]	13	-19%	26%
Oc1ccc(-c2csc(Nc3cccc4ccccc34)n2)cc1O	35µM*	25µM*	13µM*	-55*	40µM*	?
C/[N+]([O-])=C\C1C(=O)CC(C)(C)CC1=O	-16%	16%	2%	3	-3%	47%
COc1cccc(/C=C2\SC(=O)N(CCC(=O)N3CCC(C(=O)O)CC3)C2=O)c1	?	/	71µM*	4	-12%	40%
Cc1c(/C=C2\SC(=Nc3cccc(C(=O)O)c3)NC2=O)c2ccccc2n1C	-34%	/	/	-79*	-18%[11.4 µM]	0%
Cc1ccc(C)c(N2CCN(c3nccn4nc(-c5ccc(Br)cc5)cc34)CC2)c1	-24%	/	-16%[59 µM]	/	-11%	49%
COc1ccc(N2CCN(CC(O)COc3cc(C)ccc3C)CC2)cc1 (centres undefined)	?	/	8.9µM*	5	-33%	20%
